The list is not random: actives were taken first. Their share in the collection is about 11%.
L3MBTL1 inh – L3MBTL1 (human) inhibition | AID 485360 | Q9Y468 | AlphaScreen L3MBTL1–H3K9me1 peptide binding | actives 0.66% (n = 230,000) | Potency, µM (series often up to 57.1 µM), for the others: at the highest dose activity, negative = inhibition, usual class: inhibitors; further: potency means the concentration at half of the fitted maximal effect; on the % scale 0 is the no-effect control and ±100 the full control effect; nearly all actives have a fitted effect of over 60% in size
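AlphaScreen assay: L3MBTL1 (50 nM final) was preincubated 30 min at room temperature with biotinylated H3(1-15)K9me1 peptide (75 nM final), then 30 min with library compounds; streptavidin donor and nickel chelate acceptor beads (10 ug/mL final) added, 30 min dark.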
HP1b binding inh – HP1-beta chromodomain-methylated histone interaction inhibition; Potency, µM (highest dose often 114 µM), inactives show at the top dose activity change, negative = inhibition, most hits filed as inhibitors; AID 540317; AlphaScreen HP1-beta / biotin-H3K9me3 peptide binding; actives 0.56% (n = 390,000); P83916; further: potency means the concentration at half of the fitted maximal effect; nearly all actives have a fitted effect of over 70% in size
Target sequence (P83916 whole entry, looked up): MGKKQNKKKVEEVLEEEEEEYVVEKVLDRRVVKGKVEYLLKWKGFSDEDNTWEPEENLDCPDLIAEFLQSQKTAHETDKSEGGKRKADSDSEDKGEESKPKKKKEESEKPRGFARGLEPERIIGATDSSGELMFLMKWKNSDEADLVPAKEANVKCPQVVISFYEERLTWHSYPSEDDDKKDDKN
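AlphaScreen: HP1-beta (50 nM) preformed 30 min with biotin-H3(1-18)K9me3 peptide (50 nM) in PBS pH 7.4, 0.01% Tween-20. Compound added for 30 min at RT, then streptavidin donor/nickel chelate acceptor beads (10 ug/mL) for 30 min.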
BAZ2B inh – BAZ2B (human) inhibition. Q9UIF8. AlphaScreen BAZ2B-H3K14Ac peptide displacement. Potency, µM (series often up to 114 µM), for inactives: at the highest dose activity change, negative = inhibition, usual class: inhibitors. actives 4.4% (n = 360,000). AID 504333; further: potency means the concentration at half of the fitted maximal effect; on the % scale 0 is the no-effect control and ±100 the full control effect; nearly all actives have a fitted effect of over 60% in size
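BAZ2B (50 nM) with biotin-H3(5-23)K14Ac peptide (50 nM) in PBS pH 7.4, 0.01% Tween-20, preformed 30 min, then compound 30 min at room temperature; top concentration 110uM. AlphaScreen streptavidin donor/nickel chelate acceptor beads (10 ug/mL final), 20 min dark, signal read.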
G9a inh – inhibitors of human histone lysine methyltransferase G9a; G9a H3K9 monomethylation, AlphaScreen, 2 h; Potency, µM (doses to about 102 µM), for the others: at the highest dose activity, negative = inhibition, hits mostly inhibitors; actives 8.8% (n = 350,000); further: potency means the concentration at half of the fitted maximal effect; on the % scale 0 is the no-effect control and ±100 the full control effect; nearly all actives have a fitted effect of over 75% in size
Target sequence (Q96KQ7 913-1193 limits assumed): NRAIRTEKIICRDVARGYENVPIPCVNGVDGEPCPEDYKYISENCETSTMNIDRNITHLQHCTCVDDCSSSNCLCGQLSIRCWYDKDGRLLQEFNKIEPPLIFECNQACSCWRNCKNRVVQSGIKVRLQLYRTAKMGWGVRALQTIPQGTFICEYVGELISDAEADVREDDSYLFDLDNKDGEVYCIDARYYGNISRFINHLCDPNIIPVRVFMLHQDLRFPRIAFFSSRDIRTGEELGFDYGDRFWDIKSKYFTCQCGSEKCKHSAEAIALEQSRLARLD
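Using a bead-based AlphaScreen, monomethylated H3K9 product from 2 h room-temperature reactions (G9a 20 nM, peptide 500 nM, SAM 20 uM) was detected with 0.5 ug/mL rabbit anti-H3K9me1 antibody.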
JMJD2A Tudor inh – blocks the human JMJD2A Tudor domain; O75164; AlphaScreen JMJD2A-Tudor / H3K4me3 peptide binding; Potency, µM (top dose mostly 114 µM), inactives show at the top dose activity change, negative = inhibition, most hits filed as inhibitors; actives 4.4% (n = 390,000); further: potency means the concentration at half of the fitted maximal effect; on the % scale 0 is the no-effect control and ±100 the full control effect; nearly all actives have a fitted effect of over 50% in size
PI5P4Ka inh – blocks human PI5P4K alpha kinase activity; PI5P4Kalpha enzyme, ADP-Glo luminescence, 60 min; stronger effect = lower value; P48426; max response, %; AID 652105; actives 1.2% (n = 330,000); active means max response of -50% or lower; inconclusive means between -30% and -50%; inactive means -30% or higher; further: value at the top dose of about 77 µM; on the % scale 0 is the no-effect control and ±100 the full control effect
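Human PI5P4Kalpha with substrate in 0.038 M HEPES pH 7.4, 0.28 mM EGTA, 0.1% CHAPS, 5% DMSO; reaction started with 5 microM ATP (final), 60 min at room temperature. ADP formed read by ADP-Glo luminescence.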
The depositor's hits bear a star; ? = inconclusive; . = no result shown; [ ] = dose if it differs, or a comment. Unless noted, the call rests on the fitted dose curve; in most records, active means well fitted inhibition curve with a large enough effect; inconclusive means small, poorly fitted or top-dose-only effect; inactive means no such curve, though single readings can be large or run the other way.

SMILES | L3MBTL1 inh | HP1b binding inh | BAZ2B inh | G9a inh | JMJD2A Tudor inh | PI5P4Ka inh
COc1ccc(CN(Cc2ccccc2)C(=O)CN2CCN(C)CC2)cc1COc1ccc(NC(C)=O)cc1 | . | -5.8% | . | . | 35.5µM* | .
CC(C)(C)C(=O)Nc1nc2c(s1)CN(Cc1ccccc1)CC2 | -7.1% | 5.3% | -32.6% | 17.8µM* | -17.3%[11.4 µM] | 1.0
CCCSc1nnc2n(-c3cccc(C)c3)c(=O)c3c4c(sc3n12)CCCC4 | . | 39.5% | -9.0% | -17.1%[59 µM] | -13.1% | .
COc1cc(C)c(/C=C/C(C)=C/C=C/C(C)=C/C(=O)O)c(C)c1C | . | 9.7% | . | ? | 56.2µM* | 49.5
CCOC(=O)C(C)Nc1ncnc2onc(C)c12 (configuration not stated) | . | 24.4% | 6.8% | -0.3%[59 µM] | -13.7% | .
Cn1c(CCC(=O)Nc2ccc(S(C)(=O)=O)cc2)nc2cc(S(=O)(=O)N3CCOCC3)ccc21 | . | 21.8% | . | . | -1.3% | -7.9
CC1(C)Cc2ccccc2-c2n[nH]c(=S)n21 | -0.2% | -1.9% | -16.2% | 12.6µM* | 3.16µM* | .
Cc1cccc(C(=O)N/N=C/c2ccoc2)c1 | . | 16.6% | 50.1µM* | 6.4% | -25.8% | ?
CN(C)c1ccc(CNc2ccc3c(c2)ncn3C(C)(C)C)cc1 | . | 35.5µM* | 15.8µM* | 22.4µM* | 14.1µM* | -3.5
COc1ccc(S(=O)(=O)N2CCOCC2)cc1C(=O)N1CCCC1 | . | 20.9% | -5.5% | 0.9%[12.7 µM] | -7.4% | 1.5
CCN(C(=O)Cc1c(C(=O)O)[nH]c2ccccc12)c1cc(OC)ccc1OC | -2.3% | 16.9% | ? | 10.7%[12.7 µM] | ? | -5.4
Cn1cccc1Cc1nnc(SCC(=O)NC2CCCCC2)n1-c1ccc(F)cc1 | . | 14.5% | -0.3% | ? | -34.3% | 2.1
O=C(O)c1[nH]c2ccc(Cl)cc2c1CC(=O)N1CCN(c2ccccc2)CC1 | 2.2% | -10.2% | -1.9% | 50.1µM* | -28.3% | 10.5
COc1ccc(C(C(=O)NCc2ccccc2)N(C(=O)Cn2nnc3ccccc32)c2ccc(OC)cc2)cc1 (configuration not stated) | . | 41.2% | 0.1% | 0.5%[59 µM] | 1.4% | .
CCN(CC)S(=O)(=O)c1cccc(-c2cn3cc(C)ccc3n2)c1 | . | 10.5% | -28.5% | ? | -23.3% | 4.1
Nc1ncnc2oc(-c3ccco3)c(-c3ccco3)c12 | 25.1µM* | -32.5% | 56.2µM* | 5.62µM* | 56.2µM* | .
O=C(Cc1cccs1)NNC(=S)NC(=O)c1ccco1 | 54.6% | 10.5% | 14.4% | 11.2µM* | -8.6% | -14.2
COc1cc(/C=N/NC(=O)c2sc(N)c(C#N)c2C)cc(Br)c1O | -0.3% | 28.1% | -7.1% | 22.3%[59 µM] | -9.5% | -73.3*
O=C(NC(Cc1ccccc1)c1nc2ccccc2[nH]1)C1CC(=O)N(c2ccc3c(c2)OCCO3)C1 (configuration not stated) | -22.3% | 34.5% | ? | 12.6µM* | ? | -1.8
Cc1ccc2nc(-c3cccc(S(=O)(=O)N(C)C)c3)cn2c1 | -6.3% | 31.8% | -0.7% | 7.1%[59 µM] | -2.1% | 8.5
CCOc1ccc(S(=O)(=O)NNS(=O)(=O)c2ccc(C)cc2C)cc1 | . | 43.1% | -23.6% | 3.55µM* | -17.8% | 5.4
COc1ccc(NC(=O)Nc2cccs2)cn1 | . | 9.1% | -37.4% | 35.5µM* | -35.2% | -12.0
CC1CCN(S(=O)(=O)c2ccc3c(c2)c(=O)c(C(=O)NCCc2ccccc2)cn3C)CC1 | . | 22.2% | . | 6.7%[59 µM] | -7.3% | .
COc1cccc2c(=S)c(CCC(C)=O)c(C)[nH]c12 | 45.4% | ? | -7.6% | 1.58µM* | 10µM* | -25.5
O=C1c2ccccc2C(=O)C12OC2c1cccc2ccccc12 (configuration not stated) | 14.1µM* | 12.2% | 1.2% | 6.31µM* | -24.2% | -16.8
SMILES | L3MBTL1 inh | HP1b binding inh | BAZ2B inh | G9a inh | JMJD2A Tudor inh | PI5P4Ka inh
CCCCNC(=O)c1cc(-c2ccc(OC)cc2)nc2n[nH]c(-c3cccc([N+](=O)[O-])c3)c12 | . | 42.9% | 4.0% | 8.0%[59 µM] | -10.3% | .
Cn1c(CCC(=O)Nc2cc(S(C)(=O)=O)ccc2Cl)nc2cc(S(=O)(=O)N3CCOCC3)ccc21 | 3.2% | 6.1% | 79.4µM* | 10µM* | -13.8% | -1.0
COC(=O)c1ccccc1NC1=C/C(=N\S(=O)(=O)c2ccc(C(=O)O)cc2)c2ccccc2C1=O | . | 15.8µM* | 8.91µM* | 8.91µM* | 20µM* | ?
CCOC(=O)C1(C)C=C(Nc2cccc(C(=O)O)c2)C(=O)N1c1cccc(C(=O)O)c1 (configuration not stated) | . | 46.9% | 1.2% | 16.3%[59 µM] | -5.5% | .
CCOC(=O)c1cc([N+](=O)[O-])cc([N+](=O)[O-])c1Sc1ncnc2nc[nH]c12 | . | 12.5% | . | . | -30.6% | -5.2
CCOc1ccc(C(NC(=O)/C=C/c2ccco2)c2ccc(OC)c(OC)c2)cc1 (configuration not stated) | -9.6% | -16.0% | ? | 28.2µM* | -33.8% | 0.7
C=CCN1C(=O)/C(=C/c2ccc(OC(C)=O)c(OCC)c2[N+](=O)[O-])SC1=S | 39.8µM* | 15.8µM* | 11.2µM* | 6.31µM* | 25.1µM* | ?
CC(C)Oc1cccc(C(=O)N/N=C/c2ccoc2)c1 | . | 40.1% | -28.2% | . | -13.8% | -2.7
Cc1ccc2c(Sc3ccc(Cl)cc3)c(C(=O)NCCC(C)C)[nH]c2c1 | . | 10.4% | ? | -48.9%[59 µM] | ? | .
COc1cccc(C2/C(=C(\O)c3ccc4c(c3)OCCO4)C(=O)C(=O)N2CCCN2CCOCC2)c1OC (configuration not stated) | . | 54.5% | -3.0% | 3.55µM* | -2.1% | -2.7
CC(C)CN(C(=O)COC(=O)c1cc2c(s1)CCC2)C1CCS(=O)(=O)C1 (configuration not stated) | 20µM* | -12.0% | 56.2µM* | -33.9%[59 µM] | ? | -61.8*
CC(C)CN1CC[C@@]2(CCCN(S(=O)(=O)c3ccccc3)C2)C1 | . | . | . | 1.5%[12.7 µM] | . | .
O=C(NCC1CCCO1)/C(=C\c1cccc([N+](=O)[O-])c1)NC(=O)c1ccccc1 (configuration not stated) | . | 34.1% | -1.5% | -26.0% | 5.5% | -8.3
Cc1ccc(C2c3c(oc4ccccc4c3=O)C(=O)N2c2nnc(C(C)C)s2)o1 (configuration not stated) | 0.7% | 45.1% | 1.8% | 50.1µM* | -14.8% | 7.6
CCOC(=O)N1CCC2(CC1)C(C#N)=C(N)Oc1c2c(C)nn1-c1cccc(Cl)c1 | -1.2% | -11.0% | 50.1µM* | ? | ? | .
Cc1cc(NC(=O)c2ccccc2)cc(NC(=O)c2ccccc2)c1C | -0.4% | -15.8% | 4.6% | . | -16.1% | -3.7
O=C1N(Cc2cccc(Cl)c2)C[C@@H]2C[C@@H](c3cccc4cccnc34)N3CCC[C@@]123 | -0.4% | 21.0% | -0.3% | . | -21.5% | -1.7

From PubChem BioAssay
